Data taken from PubChem BioAssay AID686979 (National Center for Advancing Translational Sciences (NCATS), 2013).
Screen size: about 420,000 compounds; about 50,000 (12%) were called active. Roughly 26% stayed inconclusive and do not appear here. Calls come from the whole dose curve; as a rule, active = well fitted inhibition curve with a large enough effect; inconclusive = small, poorly fitted or top-dose-only effect; inactive = flat fitted curve, though single readings scatter. What follows is part of a selection rich in actives, with near analogues and random picks from the rest.

Assay: qHTS for Inhibitors of human tyrosyl-DNA phosphodiesterase 1 (TDP1): qHTS in cells in presence of CPT; note: nearly all actives have a fitted effect of over 55% in size
Conditions: chicken DT40 Tdp1-/-;hTDP1 cells + 20 nM CPT, ATP luminescence, 48 h; series mostly up to 46.2 µM; activity change, negative = growth inhibition: at the top concentration
Procedure, shortened: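 Chicken DT40 Tdp1-/- cells stably complemented with human TDP1 were seeded at 400 cells/well in medium containing 20 nM camptothecin, exposed to pin-transferred compounds, and grown at 37 °C for at least 48 hr. Viability was read as ATP luminescence.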
% is set by controls: 0 for no effect and ±100 for the full control effect; potency is the fitted concentration of half-maximal effect.

Compound	activity change, negative = growth inhibition	Potency
COc1cc(SC)ccc1C(=O)NCCOc1ccccc1Cl	-24.1% (inactive)	
COc1ccc(-c2nc(CS(=O)CC(=O)NCc3cccnc3)c(C)o2)cc1OC (centres undefined)	-7.55% (inactive)	
O=C(O)CSCC(=O)Nc1ccc(C(F)(F)F)cc1	17.9% (inactive)	
CC(C)Oc1ccc(/C=N/NC(=O)c2nnn(-c3nonc3N)c2CN(C)C2CCCCC2)cc1	-4.96% (inactive)	
O=C(CC1C(=O)N(c2ccccc2)C(=O)N1CCc1cccs1)Nc1ccc(F)cc1 (centres undefined)	-4.18% (inactive)	
COC(=O)C1[C@H]2SC(C)(C)C(C(=O)OC)N2C(=O)N1Cc1nc2ccccc2s1 (some centres undefined)	-1.96% (inactive)	
Cc1cccc(CC2(O)C(=O)Nc3ccccc32)n1 (centres undefined)	-19.8% (inactive)	
CCOC(=O)N1CCN(C(=O)c2ccccc2N(Cc2ccccc2)S(=O)(=O)c2ccc(OC)cc2)CC1		2.91 µM (active)
N#Cc1c(N)nc2c(c1N)CC(C(F)(F)F)O2 (centres undefined)	0.681% (inactive)	
COCCN1C=C2C(=O)C(C)(OC(=O)C3CCCC3)C(=O)C=C2C=C1c1ccsc1 (centres undefined)	-29.9% (inactive)	
COCCNC(=O)c1cc(-c2cccc(Cl)c2)on1	4.91% (inactive)	
Cc1sc2ncnc(N3CCC(C(=O)NNC(=O)c4ccc(F)cc4)CC3)c2c1C		18.4 µM (active)
CC1(C(=O)O)CCCN(C(=O)/C=C/c2ccccc2)C1 (centres undefined)	6.06% (inactive)	
Cc1c(C)n(Cc2ccc(Cl)cc2)c2ccc(C(=O)NCCc3ccc(S(N)(=O)=O)cc3)cc12		18.4 µM (active)
O=c1[nH]c(CCl)nc2cc(-c3ccc(Cl)cc3)sc12		5.17 µM (active)
CO/N=C(\C(=O)N[C@@H]1C(=O)N2C(C(=O)O)=C(C[N+]3(C)CCCC3)CS[C@H]12)c1csc(N)n1	-6.89% (inactive)	
COc1ccc(Cl)cc1CSc1ncn[nH]1	0.877% (inactive)	
Cc1cnc(NC(=O)c2ccc(Cl)nc2)s1	-19.3% (inactive)	
O=C(NNC(=O)c1csc(-c2cccnc2)n1)Nc1ccc(Cl)cc1	-15% (inactive)	
Cc1ccc(C(=O)NCCNC(=O)c2cnccn2)cc1	8.28% (inactive)	
Cc1[nH]c2ccccc2c1C(=O)CN1CC(C)CC(C)C1 (centres undefined)		11.6 µM (active)
NC(=O)COC(=O)c1sc2cc(F)ccc2c1Cl	1.25% (inactive)	
C[C@@H]1ON(C)[C@H]2C[C@H]3c4cc(N5CCN(C)CC5)ccc4CCN3C(=O)[C@@H]12	-7.89% (inactive)	
CCc1nn(CCCN2CCN(c3cccc(Cl)c3)CC2)c(=O)n1CCOc1ccccc1		11.6 µM (active)
CCCS(=O)(=O)NC(=O)C1(C)CCCN(C(=O)c2ccnc(Cl)c2)C1 (centres undefined)	-7.91% (inactive)	
Cc1ccc(NC(=S)N2CCCC(c3ccccc3)=N2)cc1	-0.285% (inactive)	
CCCCN1C(N)=NC[C@@H]1Cc1ccccc1		7.31 µM (active)
COc1ccc(Cl)cc1NC(=O)NCC1CCN(Cc2ccccc2F)CC1	-29.9% (inactive)	
COc1ccccc1OCCCn1c(-c2ccc(Cl)cc2)nc2ccccc2c1=O	-1.91% (inactive)	
